Consider twelve targets from the supplement of paper PMC10849652.

Common to all, as to assay: log2 fold change, soluble protein after heating vs DMSO (PISA); higher = thermal stabilisation; K562 cells, 10 uM, 30 min; active = over 0.2 and 3.5 SD of the protein, either way, in both replicates (recomputed)
Compound in assay [1]: CC1=C(SC2=C1C(=N[C@H](C3=NN=C(N32)C)CC(=O)N)C4=CC=C(C=C4)Cl)C
Summed up: (§1)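 Quantification of soluble protein used TMTpro 16plex LC-MS/MS, with channel sums equalised. Samples were the supernatant after 21,000xg for 90 min of pooled aliquots from K562 cells (2×10^6 cells/mL) treated with 10 μM compound for 30 min, heated for 3 min over 48°C-58°C, and extracted in PBS with 0.5% NP-40 at 4°C. Values, from duplicates, describe thermal stability against control samples on a log2 fold-change scale.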

Compound in assay [2]: CC1=C2C(=CC=C1)N=C(N(C2=O)C3=CC=CC=C3C)CN4C=NC5=C(N=CN=C54)N
Summed up:
as §1

Compound in assay [3]: Cc1sc2c(c1C)C(c1ccc(Cl)cc1)=N[C@@H](CC(=O)OC(C)(C)C)c1nnc(C)n1-2
An outline of the steps:
as §1

Compound in assay [4]: c1ccc([C@@H]2C[C@H]2NC2CCNCC2)cc1
Summed up:
as §1

Compound in assay [5]: C1=CC=C(C=C1)[C@H](COC2=CC3=C(C=C2)NC(=O)N3)NC(=O)C4=CC=CN(C4=O)CC5=CC(=C(C=C5)F)F
Summed up: as §1

Targets with a hit are over-represented here; the source holds about 7,900 in all. About 0.6% of all pairs of compound and target were hits. Unmarked numbers belong to inactive results.

Chain of UniProt Q14790 (Q14790 whole entry, looked up): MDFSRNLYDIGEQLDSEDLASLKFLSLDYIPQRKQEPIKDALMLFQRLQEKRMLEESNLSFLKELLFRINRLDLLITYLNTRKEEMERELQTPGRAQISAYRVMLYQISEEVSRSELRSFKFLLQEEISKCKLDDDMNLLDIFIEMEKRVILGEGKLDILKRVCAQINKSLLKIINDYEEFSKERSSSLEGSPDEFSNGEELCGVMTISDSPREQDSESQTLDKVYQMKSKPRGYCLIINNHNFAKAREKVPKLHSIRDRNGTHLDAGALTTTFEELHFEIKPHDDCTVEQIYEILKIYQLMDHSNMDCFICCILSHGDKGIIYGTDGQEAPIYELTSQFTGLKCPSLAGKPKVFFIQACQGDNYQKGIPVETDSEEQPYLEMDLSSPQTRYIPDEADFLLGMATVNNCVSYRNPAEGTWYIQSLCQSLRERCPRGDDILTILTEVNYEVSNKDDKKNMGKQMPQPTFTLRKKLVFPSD
Chain of UniProt Q13111 (Q13111 whole entry, looked up): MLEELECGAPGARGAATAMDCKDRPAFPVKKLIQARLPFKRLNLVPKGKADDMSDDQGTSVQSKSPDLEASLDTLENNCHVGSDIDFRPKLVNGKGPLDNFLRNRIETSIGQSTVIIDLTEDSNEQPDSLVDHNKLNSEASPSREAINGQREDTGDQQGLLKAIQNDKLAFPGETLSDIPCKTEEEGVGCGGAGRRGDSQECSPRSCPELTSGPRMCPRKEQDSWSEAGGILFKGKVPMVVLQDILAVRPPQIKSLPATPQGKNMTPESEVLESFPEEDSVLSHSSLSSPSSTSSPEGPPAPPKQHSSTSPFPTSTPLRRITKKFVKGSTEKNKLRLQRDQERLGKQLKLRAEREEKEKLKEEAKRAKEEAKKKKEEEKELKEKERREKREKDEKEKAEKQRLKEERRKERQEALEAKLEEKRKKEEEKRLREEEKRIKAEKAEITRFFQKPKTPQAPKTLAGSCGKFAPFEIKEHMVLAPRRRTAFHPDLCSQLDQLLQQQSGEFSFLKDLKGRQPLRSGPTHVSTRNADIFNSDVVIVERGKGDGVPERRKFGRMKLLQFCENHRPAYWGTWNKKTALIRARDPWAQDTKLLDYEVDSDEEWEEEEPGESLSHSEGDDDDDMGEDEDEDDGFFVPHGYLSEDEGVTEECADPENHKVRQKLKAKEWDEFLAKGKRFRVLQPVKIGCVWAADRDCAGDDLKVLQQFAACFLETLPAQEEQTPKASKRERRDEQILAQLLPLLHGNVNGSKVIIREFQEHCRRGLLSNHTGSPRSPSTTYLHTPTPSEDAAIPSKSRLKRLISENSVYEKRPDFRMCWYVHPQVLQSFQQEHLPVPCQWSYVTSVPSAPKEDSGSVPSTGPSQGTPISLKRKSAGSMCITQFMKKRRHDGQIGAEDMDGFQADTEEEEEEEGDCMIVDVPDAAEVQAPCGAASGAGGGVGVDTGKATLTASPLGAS
Chain of UniProt Q53ET0 (Q53ET0 whole entry, looked up): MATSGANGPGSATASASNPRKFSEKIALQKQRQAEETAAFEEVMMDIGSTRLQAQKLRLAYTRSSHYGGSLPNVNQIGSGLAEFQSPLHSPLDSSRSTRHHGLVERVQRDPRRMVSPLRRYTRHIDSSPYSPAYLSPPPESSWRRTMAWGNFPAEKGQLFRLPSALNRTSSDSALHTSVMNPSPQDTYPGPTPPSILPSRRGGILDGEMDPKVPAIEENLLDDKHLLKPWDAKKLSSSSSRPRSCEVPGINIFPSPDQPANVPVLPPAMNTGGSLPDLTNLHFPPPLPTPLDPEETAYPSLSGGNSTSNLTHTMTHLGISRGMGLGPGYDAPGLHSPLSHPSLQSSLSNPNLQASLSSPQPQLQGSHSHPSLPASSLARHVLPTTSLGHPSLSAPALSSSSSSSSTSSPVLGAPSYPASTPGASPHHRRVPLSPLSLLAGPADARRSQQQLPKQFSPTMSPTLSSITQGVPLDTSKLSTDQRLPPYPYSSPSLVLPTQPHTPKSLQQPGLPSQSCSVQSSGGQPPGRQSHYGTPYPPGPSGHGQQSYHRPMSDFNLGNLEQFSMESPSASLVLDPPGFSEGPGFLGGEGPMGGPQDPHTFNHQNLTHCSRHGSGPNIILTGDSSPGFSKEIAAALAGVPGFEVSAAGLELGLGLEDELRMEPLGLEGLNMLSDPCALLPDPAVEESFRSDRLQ
Chain of UniProt A8MTT3 (A8MTT3 whole entry, looked up): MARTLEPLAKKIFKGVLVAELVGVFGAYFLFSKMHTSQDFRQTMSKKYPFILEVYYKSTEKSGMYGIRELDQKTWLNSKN
Chain of UniProt P15954 (P15954 whole entry, looked up): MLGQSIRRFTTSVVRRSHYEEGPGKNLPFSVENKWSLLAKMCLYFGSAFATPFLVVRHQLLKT
Chain of UniProt Q7Z4R8 (Q7Z4R8 whole entry, looked up): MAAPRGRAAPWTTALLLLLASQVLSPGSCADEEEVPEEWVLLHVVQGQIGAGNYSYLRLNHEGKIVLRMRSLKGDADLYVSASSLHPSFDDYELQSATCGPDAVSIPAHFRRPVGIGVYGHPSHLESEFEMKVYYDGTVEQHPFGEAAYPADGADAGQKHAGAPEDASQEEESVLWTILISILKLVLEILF
Chain of UniProt Q8N668 (Q8N668 whole entry, looked up): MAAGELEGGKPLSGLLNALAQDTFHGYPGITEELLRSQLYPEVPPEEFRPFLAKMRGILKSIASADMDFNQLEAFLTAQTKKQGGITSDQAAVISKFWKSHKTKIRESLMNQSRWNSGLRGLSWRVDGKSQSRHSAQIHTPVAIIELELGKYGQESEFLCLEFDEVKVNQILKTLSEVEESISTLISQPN
Chain of UniProt O75956 (O75956 whole entry, looked up): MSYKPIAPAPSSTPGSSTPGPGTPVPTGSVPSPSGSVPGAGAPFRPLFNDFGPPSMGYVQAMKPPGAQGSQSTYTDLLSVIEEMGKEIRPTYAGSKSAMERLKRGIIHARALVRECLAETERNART
Chain of UniProt Q9BWU1 (Q9BWU1 whole entry, looked up): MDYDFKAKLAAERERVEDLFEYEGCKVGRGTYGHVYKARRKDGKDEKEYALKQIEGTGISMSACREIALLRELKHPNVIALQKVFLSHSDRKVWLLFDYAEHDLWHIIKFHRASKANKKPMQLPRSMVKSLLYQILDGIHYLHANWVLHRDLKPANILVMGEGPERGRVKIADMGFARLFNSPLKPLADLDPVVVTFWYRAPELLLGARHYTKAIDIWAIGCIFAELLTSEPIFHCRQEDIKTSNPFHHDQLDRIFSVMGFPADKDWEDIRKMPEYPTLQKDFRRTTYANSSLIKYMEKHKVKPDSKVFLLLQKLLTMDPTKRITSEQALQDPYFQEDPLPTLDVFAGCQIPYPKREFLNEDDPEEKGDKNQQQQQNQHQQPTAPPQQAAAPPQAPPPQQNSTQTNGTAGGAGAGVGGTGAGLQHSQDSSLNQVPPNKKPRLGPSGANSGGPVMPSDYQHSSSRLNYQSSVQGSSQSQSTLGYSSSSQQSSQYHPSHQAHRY
Chain of UniProt Q9H9S4 (Q9H9S4 whole entry, looked up): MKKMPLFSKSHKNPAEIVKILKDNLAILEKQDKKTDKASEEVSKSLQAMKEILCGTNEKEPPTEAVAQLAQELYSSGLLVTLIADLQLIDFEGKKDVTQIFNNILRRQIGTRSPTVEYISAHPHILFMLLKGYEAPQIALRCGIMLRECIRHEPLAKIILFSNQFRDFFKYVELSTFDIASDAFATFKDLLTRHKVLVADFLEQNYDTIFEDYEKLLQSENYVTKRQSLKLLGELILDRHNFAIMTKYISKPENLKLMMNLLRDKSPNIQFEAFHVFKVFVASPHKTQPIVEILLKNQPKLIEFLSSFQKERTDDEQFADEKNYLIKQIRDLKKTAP
Chain of UniProt Q14061 (Q14061 whole entry, looked up): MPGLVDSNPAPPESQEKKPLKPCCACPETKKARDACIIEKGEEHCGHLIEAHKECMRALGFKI

Regarding CDK19 (UniProt Q9BWU1), the log2 fold change in assay [1] is 0.035; in assay [2] it was 0.05; in assay [3] it was 0.021; in assay [4], 0.019.
Regarding CA1 (UniProt E5RIF9), the log2 fold change was -0.021 in assay [5], 0.187 in assay [2] and 0.143 in assay [3].
On to COX17 (UniProt Q14061), for which the log2 fold change is 0.12 in assay [1], 0.022 in assay [2], -0.073 in assay [3] and -0.085 in assay [4].
CRTC2 (UniProt Q53ET0): the log2 fold change is 0.006 in assay [5], -0.075 in assay [2] and 0.052 in assay [3].
Take CDK2AP2 (UniProt O75956): the log2 fold change in assay [5] was 0.026; in assay [1] it was -0.017; in assay [4] it was 0.012.
In the case of COX7C (UniProt P15954), the values for the log2 fold change in assay [5], in assay [2] and in assay [3] were -0.023, -0.073 and -0.079, respectively.
Regarding C6orf120 (UniProt Q7Z4R8), the log2 fold change in assay [5] was -0.018; in assay [2], 0.37 (active); in assay [3], -0.038.
On the same counts, the results for CEBPZOS (UniProt A8MTT3) are -0.044, -0.105 and -0.022.
Turning to CASP8 isoform 9 (UniProt Q14790), the log2 fold change is -0.013 in assay [5], 0.052 in assay [2] and 0.033 in assay [3].
Turning to CHAF1A (UniProt Q13111), the log2 fold change in assay [5] was 0.045; in assay [1] it was -0.026; in assay [4] it was -0.045.
As for CAB39L (UniProt Q9H9S4), the log2 fold change in assay [5] is 0.088; in assay [2] it was 0.201; in assay [3], 0.285.
For the target COMMD1 (UniProt Q8N668), the log2 fold change in assay [5] was 0.099; in assay [2], 0.007; in assay [3] it was 0.162.
